The record followed here is PubChem BioAssay (Tox21).

Results filed as inconclusive are left out. Calls of active or inactive are those of the source. Calls come from the whole dose curve.

Vitamin D3 receptor (Homo sapiens), sequence (P11473 whole entry, looked up): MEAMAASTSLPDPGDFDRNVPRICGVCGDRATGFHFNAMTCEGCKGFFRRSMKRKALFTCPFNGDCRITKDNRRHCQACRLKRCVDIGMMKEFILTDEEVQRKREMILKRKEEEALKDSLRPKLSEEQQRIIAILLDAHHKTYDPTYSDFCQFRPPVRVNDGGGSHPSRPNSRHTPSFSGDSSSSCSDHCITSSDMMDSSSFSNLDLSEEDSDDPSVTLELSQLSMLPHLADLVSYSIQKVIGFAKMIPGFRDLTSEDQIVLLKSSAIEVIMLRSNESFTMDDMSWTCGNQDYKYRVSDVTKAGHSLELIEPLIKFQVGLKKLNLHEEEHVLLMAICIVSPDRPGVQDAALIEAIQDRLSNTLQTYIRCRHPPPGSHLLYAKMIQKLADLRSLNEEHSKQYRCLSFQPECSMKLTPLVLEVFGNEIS

This test has as its target Vitamin D3 receptor (Homo sapiens) (UniProt P11473). In words: qHTS assay to identify small molecule agonists of the vitamin D receptor (VDR) signaling pathway (AID 743222). The conditions noted are these: HEK293T VDR-UAS-bla, beta-lactamase FRET ratio, 16 h; series mostly up to 63.5 µM. From the text: National Center for Advancing Translational Sciences [NCATS]
NIH Chemical Genomics Center [NCGC]
U.S. Environmental Protection Agency [EPA]
National Institutes of Environmental Health Sciences [NIEHS]
National Toxicology Program [NTP]
U.S. Food and Drug Administration [FDA]
The vitamin D receptor (VDR), a member of nuclear hormone receptor superfamily, plays a critical role in calcium homeostasis and bone metabolism. It is also involved in cell differentiation and growth, and thrombogenicity.
Tox21 Assay Protocol Summary:
VDR-bla cells were dispensed at 2,000 cells/6 uL/well into black wall/clear-bottom 1536-well plates using a Multidrop Combi (Thermo Fisher Scientific, Waltham, MA) dispenser. After the assay plates were incubated at a 37C and 5% CO2 for 4 h, 23 nL of compounds dissolved in DMSO, positive controls or DMSO only was transferred to the assay plate by a Pintool station (Kalypsys, San Diego, CA). The plates were incubated at 37C and 5% CO2 for 16 h. After 1 uL of LiveBLAzerTM B/G FRET substrate was added using a Bioraptr Flying Reagent Dispenser (FRD) workstation (Beckman Coulter, Indianapolis, IN, USA), the plates were incubated at room temperature for 2 h, and fluorescence intensity was measured by an Envision plate reader (PerkinElmer, Shelton, CT).
Consider `NNc1nncc2ccccc12`, for which the outcome was inactive.
The same measure for `OCCOCCN1CCN(C2=Nc3ccccc3Sc3ccccc32)CC1`: “inactive”; for `CC[C@H](C)C(=O)O[C@H]1C[C@@H](C)C=C2C=C[C@H](C)[C@H](CC[C@@H]3C[C@@H](O)CC(=O)O3)[C@H]21`: “inactive”; for `CCCCCCCC(=O)OC`: “inactive”.
For the molecule `CCCCC(CC)COC(=O)CS` (stereo not given), the outcome was inactive.
On to `CCN(CC)CCCC(C)Nc1ccnc2cc(Cl)ccc12` (stereo not given), for which the outcome was inactive.
In the case of `COc1ccc2cc([C@H](C)C(=O)O)ccc2c1` it was “inactive”; in that of `O=C(O)c1cc(C(=O)O)cc(S(=O)(=O)O)c1`, “inactive”; in that of `CCCCC(CC)COC(=O)CCCCC(=O)OCC(CC)CCCC` (stereo not given), “inactive”.
On to `O=c1[nH]c(=O)n([C@H]2C[C@H](O)[C@@H](CO)O2)cc1Br`, for which the result was inactive.
The same measure for `C=C(C)C(=O)OCCOCCOCCOC(=O)C(=C)C`: “inactive”; for `O=C(O)[C@H](O)[C@@H](O)[C@H](O)[C@H](O)CO`: “inactive”; for `Cc1ccc(S(N)(=O)=O)cc1`: “inactive”.
The same measure for `N[C@@H](Cc1cc(I)c(Oc2cc(I)c(O)c(I)c2)c(I)c1)C(=O)O`: “inactive”; for `Cc1cccnc1`: “inactive”; for `CC(C)CC(=O)CC(C)C`: “inactive”.
The same measure for `CCCCCCCCCCCCCCO`: “inactive”; for `CC(C)(N)CO`: “inactive”.
As to `CCC(O)OC(O)CC` (stereo not given), the outcome was inactive.
In the case of `CCN(CC)c1ccc(C(=O)c2ccccc2C(=O)O)c(O)c1` it was “inactive”.
Regarding `COS(C)(=O)=O`, the result was inactive.
As for `Cc1occc(=O)c1O`, the result was inactive.
In the case of `Nc1cc([N+](=O)[O-])ccc1O` it was “inactive”; in that of `CCCCCCCCCCCCS`, “inactive”; in that of `CC(O)COCC(C)O` (stereo not given), “inactive”.
In the case of `Cc1ccc(N(C)C)cc1` it was “inactive”; in that of `O=[N+]([O-])c1ccc(/C=C/c2ccc([N+](=O)[O-])cc2S(=O)(=O)O)c(S(=O)(=O)O)c1`, “inactive”.
The same measure for `O=S(=O)(O)c1ccc2ccccc2c1`: “inactive”; for `c1ccc2scnc2c1`: “inactive”; for `CC(=O)CC(=O)Nc1ccccc1C`: “inactive”.
In the case of `C=CCNC(N)=S`, the outcome was inactive.
The same measure for `CCOC(=O)NNc1nncc2ccccc12`: “inactive”; for `O=C(O)c1cc(O)c(O)c(O)c1`: “inactive”.
The same measure for `CCCCC(CC)CO` (stereo not given): “inactive”.
In the case of `O=C(O)CCCCCCCCCCC(=O)O` it was “inactive”; in that of `O=C(OCCOCCOC(=O)c1ccccc1)c1ccccc1`, “inactive”.
As to `CCCSc1ccc2nc(NC(=O)OC)[nH]c2c1`, the outcome was inactive.
With `c1c[nH]cn1`, the outcome was inactive.
Regarding `CC1CCC(C(C)C)C(O)C1` (stereo not given), the outcome was inactive.
For `FC(F)(F)c1ccc(Cl)c(Cl)c1`, the outcome was inactive.
